Experimental data published in PubChem BioAssay (NCATS).
Results filed as inconclusive are left out. Where a call stands in place of a potency, no number is given. Some compounds were tested as several samples or in several runs, with calls that do not always agree. Calls of active or inactive are those of the source. Unless noted, the call rests on the fitted dose curve; in most records, active means well fitted curve in the direction sought with a large enough effect; inconclusive means small, poorly fitted or top-dose-only effect, or another doubt; inactive means no such curve, though single readings can be large; an effect the other way counts as inactive or inconclusive.

What was measured:
[1] = qHTS assay for measurement of the activity of small molecule inhibitors on Zika virus induced Caspase-3 activity in human iPSC derived neural progenitor cells (hNPCs) (AID 1224857); further: nearly all actives have a fitted effect of over 65% in size; further: potency means the concentration at half of the fitted maximal effect
In short: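 Human iPSC-derived neural progenitor cells pretreated 1 hr with compounds, then infected with Zika virus (2 FFU/cell) for 6 hours at 37 C. Caspase-3/7 measured by Caspase-Glo luminescence; % inhibition calculated from induction scaled to uninfected (0%) and infected (100%) wells.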

[2] = qHTS assay for measurement of the activity of small molecule inhibitors on Zika virus induced Caspase-3 activity in human astrocytoma cells (AID 1224859)
In short: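 SNB-19 astrocytoma cells, 250/well, pretreated 1 h with compounds, then Zika virus at 2 FFU/cell for 6 h at 37 C; Caspase-Glo 3/7 luminescence after 30 min; percent inhibition normalised to uninfected and infected controls.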

[3] = qHTS Screen of the MIPE 4.0 Collection Against Ewings Sarcoma (TC71) (AID 1259253); further: nearly all actives have a fitted effect of over 40% in size; further: potency means the concentration at half of the fitted maximal effect
In short: (§1)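 After a 4 h attachment period in RPMI/5% FBS, cells were pin-dosed with test compounds; DMSO served as negative and 9.2 uM bortezomib (final) as positive control. Luminescent CellTiter-Glo signal at 48 h defined viability.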

[4] = qHTS Screen of the MIPE 4.0 Collection Against Ewings Sarcoma (EW8) (AID 1259255); further: nearly all actives have a fitted effect of over 35% in size; further: potency means the concentration at half of the fitted maximal effect
In short: as §1

[5] = qHTS Screen of the MIPE 4.0 Collection Against Ewings Sarcoma (TC32) (AID 1259256); further: nearly all actives have a fitted effect of over 45% in size; further: potency means the concentration at half of the fitted maximal effect
In short: as §1

[6] = Identifying Small Molecule Inhibitors of Pancreatic Cancer Stem Cells (SN12C, Adherent) (AID 1259358);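 further: cell survival measured after 48 h of compound exposure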; further: potency means the concentration at half of the fitted maximal effect
In short: (§2)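 Adherent (2D) versus sphere (3D) formats; spheres generated 14 d in SCM beforehand. Compound transferred by pin tool after 4 h, 48 h incubation, CellTiter-Glo endpoint.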

[7] = Identifying Small Molecule Inhibitors of Pancreatic Cancer Stem Cells (A278, Adherent) (AID 1259361);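 further: viability read after 48 h compound exposure; nearly all actives have a fitted effect of over 35% in size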
In short: as §2

[8] = Identifying Small Molecule Inhibitors of Pancreatic Cancer Stem Cells (Panc1, Adherent) (AID 1259362); settings: Potency: viability; further: potency means the concentration at half of the fitted maximal effect
In short: as §2

[9] = Natriuretic polypeptide receptor (hNpr1) antagonism - Pilot counterscreen GloSensor control cell line (AID 1347045; calls by dose curve; further: potency means the concentration at half of the fitted maximal effect)
In short: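 HEK293 cGMP-sensor cells; 2% GloSensor reagent 2 h RT; LOPAC compounds in 1:5 titrations 30-50 min; 50 uM SNP 20 min; luminescence pre-read and post-read.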

[10] = biological target: Atrial natriuretic peptide receptor 2 (Homo sapiens) (UniProt P20594); assay: Natriuretic polypeptide receptor (hNpr2) antagonism - Pilot subtype selectivity assay (AID 1347050; calls by dose curve; further: potency means the concentration at half of the fitted maximal effect)
In short: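 Antagonist mode: compounds (LOPAC1280, seven 1:5 dilutions) added 30 min before 1 nM hNppC stimulation of hNpr2-HEK293 cGMP-sensor cells; luminescence read before and 20 min after agonist at ambient temperature.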

[11] = qHTS Screen of the MIPE 4.0 Collection Against Ewings Sarcoma (RDES) (AID 1259252); further: potency means the concentration at half of the fitted maximal effect; nearly all actives have a fitted effect of over 35% in size
In short: as §1

[12] = P-glycoprotein substrates identified in KB-8-5-11 adenocarcinoma cell line, qHTS therapeutic library screen (AID 1346987); further: nearly all actives have a fitted effect of over 65% in size; further: potency means the concentration at half of the fitted maximal effect
In short: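 In this qHTS, P-gp-rich KB-8-5-11 cells received library compounds across a concentration range. Viability was quantified by luminescence after 72 h at 37 degree C.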

[13] = NS1 protein of Zika virus - qHTS assay to identify small molecule inhibitors in human HEK 293 cells (AID 1347053); further: nearly all actives have a fitted effect of over 55% in size; further: potency means the concentration at half of the fitted maximal effect
In short: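 Read-out is a two-antibody TR-FRET for ZIKV NS1, normalized between uninfected cells and infected cells. Compound added 1 h before MR766 infection at MOI 0.5; human HEK 293 cells incubated 24 h, 37 C.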

[14] = P-glycoprotein substrates identified in KB-3-1 adenocarcinoma cell line, qHTS therapeutic library screen (AID 1346986); further: nearly all actives have a fitted effect of over 60% in size
In short: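 Dose-response cytotoxicity, KB-3-1 vs P-gp-high KB-8-5-11, no colchicine in assay medium. Read: CellTiter-Glo at 72 h.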

[15] = biological target: Atrial natriuretic peptide receptor 1 (Homo sapiens) (UniProt P16066); assay: Natriuretic polypeptide receptor (hNpr1) antagonism - Pilot screen (AID 1347049; calls by dose curve;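 further: HEK293 cells with hNpr1 and GloSensor cGMP luciferase stimulated by 0.1 nM hNppA; agonist-evoked cGMP luminescence read 20 min after hNppA addition; series mostly up to about 58 µM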)
In short: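 Receptor antagonism read as cGMP-dependent luminescence in hNpr1/pGS-40F HEK293 cells: pre-read after 30 min compound exposure, post-read 20 min after hNppA agonist at 0.1 nM final, all at room temperature, protected from light; A-71915 titration as control.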

[16] = Identifying Small Molecule Inhibitors of Pancreatic Cancer Stem Cells (A2780, Spheroid) (AID 1259357); settings: Potency: A2780 spheroid viability;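 further: spheroids pre-formed over 14 days in stem cell medium on hydrogel; compound exposure lasted 48 h before the ATP luminescence read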
In short: (§3)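 Spheroids grown 14 days in stem cell media on hydrogel-coated nonadherent plates; 2D lines seeded directly. Compounds added after 4 h attachment, 48 h at 37C, 5% CO2; CellTiter-Glo luminescence normalized to DMSO (no inhibition) and no-cell wells (full inhibition).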

[17] = Identifying Small Molecule Inhibitors of Pancreatic Cancer Stem Cells (SN12C, Spheroid) (AID 1259360); settings: Potency: SN12C spheroid viability
In short: as §3

Atrial natriuretic peptide receptor 2 (Homo sapiens), sequence (P20594 whole entry, looked up): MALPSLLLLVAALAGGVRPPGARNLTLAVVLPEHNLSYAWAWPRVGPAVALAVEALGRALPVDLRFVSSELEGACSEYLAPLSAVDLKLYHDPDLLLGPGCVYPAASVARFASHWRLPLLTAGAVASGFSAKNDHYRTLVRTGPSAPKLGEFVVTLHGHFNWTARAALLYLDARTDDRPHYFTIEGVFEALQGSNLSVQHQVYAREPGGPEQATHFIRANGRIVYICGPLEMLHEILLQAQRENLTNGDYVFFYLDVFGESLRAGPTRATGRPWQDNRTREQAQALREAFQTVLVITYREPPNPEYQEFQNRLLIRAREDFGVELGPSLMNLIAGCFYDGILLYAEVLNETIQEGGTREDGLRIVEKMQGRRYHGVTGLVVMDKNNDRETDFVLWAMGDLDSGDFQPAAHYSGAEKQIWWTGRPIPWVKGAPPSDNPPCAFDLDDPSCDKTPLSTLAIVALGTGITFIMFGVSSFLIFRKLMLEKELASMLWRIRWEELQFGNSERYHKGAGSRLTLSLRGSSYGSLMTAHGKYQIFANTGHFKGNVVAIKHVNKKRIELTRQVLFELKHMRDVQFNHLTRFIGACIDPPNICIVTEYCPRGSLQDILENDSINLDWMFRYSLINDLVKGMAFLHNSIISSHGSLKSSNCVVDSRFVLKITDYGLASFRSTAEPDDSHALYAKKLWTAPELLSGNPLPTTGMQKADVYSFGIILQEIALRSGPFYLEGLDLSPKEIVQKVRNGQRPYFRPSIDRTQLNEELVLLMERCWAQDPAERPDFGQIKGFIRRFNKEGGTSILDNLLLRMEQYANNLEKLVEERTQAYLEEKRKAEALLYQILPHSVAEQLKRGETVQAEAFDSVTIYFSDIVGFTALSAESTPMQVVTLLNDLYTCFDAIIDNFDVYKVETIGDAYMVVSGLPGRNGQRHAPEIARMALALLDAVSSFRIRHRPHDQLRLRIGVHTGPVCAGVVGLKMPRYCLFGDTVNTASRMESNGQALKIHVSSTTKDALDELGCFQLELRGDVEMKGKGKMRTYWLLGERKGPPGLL
Atrial natriuretic peptide receptor 1 (Homo sapiens), sequence (P16066 whole entry, looked up): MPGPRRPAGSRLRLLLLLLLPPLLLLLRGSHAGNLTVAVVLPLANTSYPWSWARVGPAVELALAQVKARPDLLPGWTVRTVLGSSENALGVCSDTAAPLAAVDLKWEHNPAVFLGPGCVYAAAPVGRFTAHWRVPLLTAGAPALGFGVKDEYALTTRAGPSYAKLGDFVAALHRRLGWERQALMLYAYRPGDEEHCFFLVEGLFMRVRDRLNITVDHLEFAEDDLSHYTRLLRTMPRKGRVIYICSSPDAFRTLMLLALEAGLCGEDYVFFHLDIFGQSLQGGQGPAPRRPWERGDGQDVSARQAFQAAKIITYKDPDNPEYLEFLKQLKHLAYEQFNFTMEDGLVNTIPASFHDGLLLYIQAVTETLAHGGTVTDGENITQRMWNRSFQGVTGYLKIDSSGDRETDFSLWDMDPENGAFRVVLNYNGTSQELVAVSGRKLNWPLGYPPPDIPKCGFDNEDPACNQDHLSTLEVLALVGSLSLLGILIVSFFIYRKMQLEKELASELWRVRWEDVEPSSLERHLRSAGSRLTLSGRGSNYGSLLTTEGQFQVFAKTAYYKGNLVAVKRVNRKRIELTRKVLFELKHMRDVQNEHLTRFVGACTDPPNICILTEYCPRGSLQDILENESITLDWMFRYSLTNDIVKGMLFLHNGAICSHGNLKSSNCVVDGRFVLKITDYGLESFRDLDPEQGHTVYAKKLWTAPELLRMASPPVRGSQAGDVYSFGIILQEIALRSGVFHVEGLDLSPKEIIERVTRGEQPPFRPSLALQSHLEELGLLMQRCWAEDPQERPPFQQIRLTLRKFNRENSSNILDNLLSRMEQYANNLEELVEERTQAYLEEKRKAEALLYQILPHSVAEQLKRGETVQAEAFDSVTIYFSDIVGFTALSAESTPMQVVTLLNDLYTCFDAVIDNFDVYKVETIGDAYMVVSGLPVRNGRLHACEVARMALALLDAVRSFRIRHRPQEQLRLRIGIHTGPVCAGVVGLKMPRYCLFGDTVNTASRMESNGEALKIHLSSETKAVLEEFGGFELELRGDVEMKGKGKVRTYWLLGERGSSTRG

COc1ccc2c(c[n+](C)c3c4cc5c(cc4ccc23)OCO5)c1OC
Potency [1]: inactive
Potency [2]: inactive
Potency [3]: 9.35 µM (active)
Potency [4]: 7.43 µM (active)
Potency [5]: 8.33 µM (active)
Potency [6]: 20.9 µM (active)
IC50 (viability decrease) [7]: 16.6 µM (active)
Potency [8]: 6.62 µM (active)
Potency [9]: 13.1 µM (active)
Potency [10]: 14.7 µM (active)

O=C(N[C@@H](COc1ccc2[nH]c(=O)[nH]c2c1)c1ccccc1)c1cccn(Cc2ccc(F)c(F)c2)c1=O
Potency [1]: inactive
Potency [2]: inactive
Potency [11]: 23.5 µM (active)
Potency [5]: 18.7 µM (active)
Potency [12]: inactive

C=C[C@@H]1CN2CCC1C[C@H]2[C@H](O)c1ccnc2ccccc12 (some centres not stated)
Potency [1]: inactive
Potency [2]: inactive
Potency [11]: 23.5 µM (active)
Potency [3]: 20.9 µM (active)
Potency [5]: 18.7 µM (active)

CN[C@@H]1Cc2cccc3[nH]c(=O)n(c23)C1
Potency [1]: inactive
Potency [2]: inactive
Potency [3]: inactive
Potency [4]: inactive
Potency [5]: inactive
Potency [12]: inactive
Potency [13]: inactive

O=C(O)CNC(=O)c1c(O)c2ccccc2n(Cc2ccccc2)c1=O
Potency [1]: inactive
Potency [2]: inactive
Potency [11]: 14.8 µM (active)
Potency [3]: 13.2 µM (active)
Potency [4]: 16.6 µM (active)
Potency [12]: inactive
Potency [13]: inactive

Oc1ccc2c3c1O[C@H]1c4[nH]c5c(c4C[C@@]4(O)[C@@H](C2)N(CC2CC2)CC[C@]314)C[C@@]1(O)[C@H]2Cc3ccc(O)c4c3[C@@]1(CCN2CC1CC1)[C@H]5O4
Potency [1]: inactive
Potency [2]: inactive
Potency [3]: inactive
Potency [4]: inactive
Potency [5]: inactive
Potency [14]: inactive
Potency [12]: inactive
Potency [9]: inactive
Potency [10]: inactive
Potency [13]: inactive

COc1cc2cc(c1Cl)N(C)C(=O)C[C@H](OC(=O)C(C)C)[C@]1(C)O[C@H]1[C@H](C)[C@@H]1C[C@@](O)(NC(=O)O1)[C@H](OC)C=CC=C(C)C2
Potency [1]: inactive
Potency [2]: inactive
Potency [3]: inactive
Potency [4]: inactive
Potency [5]: inactive
Potency [12]: 0.001 µM (active)
Potency [13]: inactive

CC[C@@]1(O)C(=O)OCc2c1cc1n(c2=O)Cc2cc3ccccc3nc2-1
Potency [1]: inactive
Potency [2]: inactive
Potency [3]: 0.0093 µM (active)
Potency [4]: 0.0118 µM (active)
Potency [5]: 0.0037 µM (active)
Potency [12]: 0.332 µM (active)
Potency [9]: inactive
Potency [15]: inactive
Potency [10]: inactive
Potency [13]: 11.8 nM (active) and inactive

CC(C)N[C@@H]1CCn2c(=O)[nH]c3cccc(c32)[C@@H]1O
Potency [1]: 16.6 µM (active)
Potency [2]: inactive
Potency [3]: 8.33 µM (active)
Potency [4]: 7.43 µM (active)
Potency [5]: 8.33 µM (active)
Potency [12]: inactive
Potency [13]: inactive

COCC1(CO)C(=O)C2CCN1CC2 (configuration not stated)
Potency [1]: inactive
Potency [2]: inactive
Potency [3]: 2.35 µM (active)
Potency [4]: 2.64 µM (active)
Potency [5]: 2.35 µM (active)
Potency [12]: inactive
Potency [13]: inactive

CCNC(=O)C[C@@H]1N=C(c2ccc(Cl)cc2)c2cc(OC)ccc2-n2c(C)nnc21
Potency [1]: inactive
Potency [2]: inactive
Potency [11]: 3.32 µM (active)
Potency [3]: 2.96 µM (active)
Potency [4]: 7.43 µM (active)
Potency [5]: 3.72 µM (active)
Potency [13]: inactive

CC(=O)O[C@@]12CO[C@H]1C[C@H](O)[C@@]1(C)C(=O)[C@H](O)C3=C(C)[C@@H](O)C[C@@](O)([C@@H](OC(=O)c4ccccc4)[C@@H]21)C3(C)C
Potency [1]: inactive
Potency [2]: inactive
Potency [11]: 2.35 µM (active)
Potency [3]: 23.5 µM (active)
Potency [4]: 2.35 µM (active)
Potency [12]: 7.43 µM (active)

Cc1c(C(=O)c2cccc3ccccc23)c2cccc3c2n1[C@H](CN1CCOCC1)CO3
Potency [1]: inactive
Potency [2]: inactive
Potency [3]: 26.4 µM (active)
Potency [4]: 26.4 µM (active)
Potency [5]: 26.4 µM (active)
Potency [12]: 7.43 µM (active)
Potency [15]: inactive
Potency [10]: inactive

CN1CCN(c2ccc([N+](=O)[O-])c3no[n+]([O-])c23)CC1
Potency [1]: inactive
Potency [2]: inactive
Potency [3]: 23.5 µM (active)
Potency [4]: 23.5 µM (active)
Potency [5]: 18.7 µM (active)
Potency [14]: inactive
Potency [12]: inactive
Potency [13]: inactive

COC1=C[C@@H]2[C@@H]3Cc4ccc(OC)c(O)c4[C@]2(CCN3C)CC1=O
Potency [1]: inactive
Potency [2]: inactive
Potency [11]: 4.69 µM (active)
Potency [3]: 3.32 µM (active)
Potency [5]: 2.96 µM (active)
Potency [14]: inactive
Potency [12]: inactive
Potency [13]: inactive

O=C(Oc1ccc([N+](=O)[O-])cc1)N1CCC(C(O)(c2ccc3c(c2)OCO3)c2ccc3c(c2)OCO3)CC1
Potency [1]: inactive
Potency [2]: inactive
Potency [11]: 16.6 µM (active)
Potency [4]: inactive
Potency [5]: inactive
Potency [16]: inactive
Potency [6]: inactive
Potency [17]: inactive
Potency [8]: inactive
Potency [12]: inactive
Potency [13]: inactive

O=c1[nH]c2ccccc2n1C1CCN(Cc2ccc(-c3[nH]c4cc5ncnc5cc4nc3-c3ccccc3)cc2)CC1
Potency [1]: inactive
Potency [2]: inactive
Potency [3]: 20.9 µM (active)
Potency [4]: 18.7 µM (active)
Potency [5]: 20.9 µM (active)
Potency [14]: inactive
Potency [12]: inactive
Potency [13]: 18.7 µM (active)

COc1cc([C@@H]2c3cc4c(cc3[C@@H](O)C3COC(=O)C32)OCO4)cc(OC)c1O (some centres not stated)
Potency [1]: inactive
Potency [2]: inactive
Potency [3]: 0.0418 µM (active)
Potency [4]: 0.0264 µM (active)
Potency [5]: inactive
Potency [12]: 0.118 µM (active)
